Here are results for 15 compounds from PubChem BioAssay (Tox21).

Records with an inconclusive call do not appear. Unmarked numbers belong to inactive results. Activity calls are given as the source filed them. Unless noted, calls follow the shape of the dose curve; as a rule, active = well fitted curve in the direction sought with a large enough effect in the repeat runs; inconclusive = weak or mixed curves; inactive = no such curve, though single readings can be large; an effect the other way counts as inactive or inconclusive.

Test [1] is described as follows: qHTS assay to identify small molecule antagonists of the thyroid receptor (TR) signaling pathway - cell viability counter screen (AID 743064). Also: nearly all actives have a fitted effect of over 50% in size. The method, boiled down: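 Same-well viability check: GH3.TRE-Luc cells stimulated with 1 nM T3 alongside test compound for 23.5 h, followed by CellTiter-Fluor fluorescence.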
In general terms: In qHTS, concentration-response curves come from the screen itself.

Test [2] can be described thus: qHTS assay to identify small molecule antagonists of the thyroid receptor (TR) signaling pathway (AID 743065). Also: series mostly up to about 70 µM; nearly all actives have a fitted effect of over 55% in size. Summed up: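 GH3.TRE-Luc rat pituitary cells (two TREs driving luciferase) were dosed with compound, then stimulated with 1 nM T3 (final) for 23.5 h at 37 C. ONE-Glo luminescence was the read-out, with CellTiter-Fluor fluorescence as the cytotoxicity counter-screen.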

Test [3] has as its system thyroid hormone receptor (rat, GH3 cells). The experiment in a line: qHTS assay to identify small molecule agonists of the thyroid receptor (TR) signaling pathway (AID 743066; calls by dose curve).
Test [4] is described as follows: qHTS assay to identify small molecule antagonists of the estrogen receptor alpha (ER-alpha) signaling pathway - cell viability counter screen (AID 743074; calls by dose curve; also: nearly all actives have a fitted effect of over 45% in size).
Test [5] in a line: qHTS assay to identify small molecule antagonists of the estrogen receptor alpha (ER-alpha) signaling pathway using the BG1 cell line - cell viability counter screen (AID 743081).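 Also: compound given together with 17beta-estradiol as the ER stimulus; series mostly up to about 70 µM; nearly all actives have a fitted effect of over 45% in size.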
A further test deals with Aromatase (Homo sapiens) (UniProt P11511). Kind of test: qHTS assay to identify aromatase inhibitors (AID 743083). Also: series mostly up to about 70 µM; nearly all actives have a fitted effect of over 55% in size.
Sequence of Aromatase (Homo sapiens) (P11511 whole entry, looked up): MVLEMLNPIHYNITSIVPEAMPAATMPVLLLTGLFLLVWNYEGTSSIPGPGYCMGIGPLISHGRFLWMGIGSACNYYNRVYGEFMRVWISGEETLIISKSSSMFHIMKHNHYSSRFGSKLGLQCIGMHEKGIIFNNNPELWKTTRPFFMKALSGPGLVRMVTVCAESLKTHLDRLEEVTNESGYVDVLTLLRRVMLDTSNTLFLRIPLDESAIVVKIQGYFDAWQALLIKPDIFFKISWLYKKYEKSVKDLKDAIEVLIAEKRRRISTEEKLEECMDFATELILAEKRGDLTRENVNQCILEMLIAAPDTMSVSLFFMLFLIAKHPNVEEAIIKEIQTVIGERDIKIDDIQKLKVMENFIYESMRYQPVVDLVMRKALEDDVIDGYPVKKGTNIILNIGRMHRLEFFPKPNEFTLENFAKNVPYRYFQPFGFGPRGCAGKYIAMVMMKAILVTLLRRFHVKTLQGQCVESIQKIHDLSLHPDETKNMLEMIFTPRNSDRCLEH
Test [6] in a line: qHTS assay to identify aromatase inhibitors - cell viability counter screen (AID 743084).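 Also: cells stimulated with testosterone during compound exposure; nearly all actives have a fitted effect of over 55% in size.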
The target in test [7] is Aryl hydrocarbon receptor (Homo sapiens) (UniProt P35869). The experiment in a line: qHTS assay to identify small molecule that activate the aryl hydrocarbon receptor (AhR) signaling pathway (AID 743085). Also: nearly all actives have a fitted effect of over 15% in size. Also: potency is read from the fitted curve at half-maximal effect.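 As to activation: HG2L7.5c1 human HepG2 liver cells with stably integrated DRE-driven firefly reporter; series mostly up to about 70 µM.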 Summed up: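 Reporter assay in engineered HepG2 line HG2L7.5c1, whose plasmid carries twenty dioxin responsive elements upstream of firefly luciferase. Treatment lasted 24 h at 37C; ONE-Glo luminescence gauged induction.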
Sequence of Aryl hydrocarbon receptor (Homo sapiens) (P35869 whole entry, looked up): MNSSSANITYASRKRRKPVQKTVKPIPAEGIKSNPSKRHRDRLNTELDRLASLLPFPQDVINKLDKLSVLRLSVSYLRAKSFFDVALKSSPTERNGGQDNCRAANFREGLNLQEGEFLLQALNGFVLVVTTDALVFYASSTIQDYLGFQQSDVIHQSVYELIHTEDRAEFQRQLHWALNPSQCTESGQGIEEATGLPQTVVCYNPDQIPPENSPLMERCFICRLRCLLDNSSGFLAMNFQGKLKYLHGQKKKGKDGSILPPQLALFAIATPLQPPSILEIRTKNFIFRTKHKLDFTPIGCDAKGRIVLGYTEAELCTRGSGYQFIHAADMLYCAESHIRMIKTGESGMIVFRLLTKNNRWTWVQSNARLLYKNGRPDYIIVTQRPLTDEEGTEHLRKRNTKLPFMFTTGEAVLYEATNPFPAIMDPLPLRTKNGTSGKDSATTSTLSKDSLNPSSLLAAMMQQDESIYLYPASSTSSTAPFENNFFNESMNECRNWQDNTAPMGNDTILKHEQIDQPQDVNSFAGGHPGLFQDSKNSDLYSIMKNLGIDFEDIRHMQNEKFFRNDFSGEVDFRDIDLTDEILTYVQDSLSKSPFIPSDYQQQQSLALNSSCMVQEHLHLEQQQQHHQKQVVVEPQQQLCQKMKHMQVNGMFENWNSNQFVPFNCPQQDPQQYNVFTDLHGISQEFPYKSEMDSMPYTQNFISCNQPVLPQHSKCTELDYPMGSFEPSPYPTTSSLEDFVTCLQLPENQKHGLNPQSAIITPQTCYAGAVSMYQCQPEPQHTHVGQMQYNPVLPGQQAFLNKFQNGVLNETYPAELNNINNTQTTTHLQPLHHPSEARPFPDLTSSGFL

Test [8] is described as follows: qHTS assay to identify small molecule that activate the aryl hydrocarbon receptor (AhR) signaling pathway - cell viability counter screen (AID 743086).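 Also: HepG2 liver cells carrying the AhR DRE luciferase reporter; series mostly up to about 70 µM; nearly all actives have a fitted effect of over 45% in size.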 The method, boiled down: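 HepG2-AhR-luc (HG2L7.5c1) cells, 4000/well, treated 24 h at 37 C with compound; viability measured as CellTiter-Fluor fluorescence after 30 min in the same wells as the luciferase read.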

Test [9] deals with Peroxisome proliferator-activated receptor gamma (Homo sapiens) (UniProt P37231). Kind of test: qHTS assay to identify small molecule agonists of the peroxisome proliferator-activated receptor gamma (PPARg) signaling pathway (AID 743094; active = well fitted activation curve with a large enough effect in the signal ratio in the repeat runs, not every such curve was filed as active; the % refers to the signal ratio). Summed up:
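Cells from the PPARg UAS-bla HEK293H line are plated and incubated 5 h at 37C. Compounds in DMSO are pinned in and left 17 h at 37C. LiveBLAzer B/G substrate is then added for 1 h at room temperature before fluorescence is measured.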

Test [10] shares this target. Kind of test: qHTS assay to identify small molecule antagonists of the peroxisome proliferator-activated receptor gamma (PPARg) signaling pathway (AID 743191; calls by dose curve; also: series mostly up to about 63 µM; nearly all actives have a fitted effect of over 30% in size). Summed up: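 GeneBLAzer PPARg UAS-bla HEK293H cells, 5 h post-plating, exposed to compounds 17 h at 37C. LiveBLAzer B/G FRET substrate added for 1 h at room temperature; beta-lactamase reporter read by fluorescence intensity.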

A short description of test [11]: qHTS assay to identify small molecule antagonists of the peroxisome proliferator-activated receptor gamma (PPARg) signaling pathway - cell viability counter screen (AID 743194). Also: nearly all actives have a fitted effect of over 55% in size. The method, boiled down: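 Cytotoxicity counter screen in PPARg-bla HEK293H cells, same wells as reporter assay. Compounds plus 50 nM rosiglitazone (final) for 17 h at 37 C, then viability read by CellTiter-Glo luminescence.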

The nature of test [12]: qHTS assay for small molecule agonists of the antioxidant response element (ARE) signaling pathway (AID 743202; active = well fitted activation curve with a large enough effect in the signal ratio in the repeat runs, not every such curve was filed as active; the % refers to the signal ratio). Summed up:
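HepG2 ARE-bla cells; 16 h treatment at 37 C; FRET-based beta-lactamase fluorescence read after 2 h substrate incubation at room temperature.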

Test [13] can be described thus: qHTS assay for small molecule agonists of the antioxidant response element (ARE) signaling pathway - cell viability counter screen (AID 743203; calls by dose curve; also: nearly all actives have a fitted effect of over 55% in size). Summed up:
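Cytotoxicity was tested in parallel with the ARE reporter screen. ARE-bla HepG2 cells were exposed to compounds for 16 hrs, and viability was taken from CellTiter-Glo luminescence.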

Test [14] in a line: qHTS assay for small molecule activators of the heat shock response signaling pathway - cell viability counter screen (AID 743209). Also: nearly all actives have a fitted effect of over 50% in size. Summed up:
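Cytotoxicity counter screen run in parallel with the HSE beta-lactamase reporter, using the same wells. HeLa HSE-bla cells received compound for 5 h at 37 C; ATP-based CellTiter-Glo luminescence was measured after 30 min at room temperature.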

The nature of test [15]: qHTS assay for small molecule activators of the heat shock response signaling pathway (AID 743210; active = well fitted activation curve with a large enough effect in the signal ratio in the repeat runs, with a control signal flat, not every such curve was filed as active; the % refers to the signal ratio;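 also: HeLa cells with beta-lactamase reporter driven by heat shock elements; series mostly up to about 63 µM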). Summed up: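 Following overnight attachment, HSE-bla HeLa cells received test compounds for 5 h at 37 C; beta-lactamase activity was then detected via FRET substrate fluorescence.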
The target in test [16] is Estrogen receptor (Homo sapiens) (UniProt P03372). The experiment in a line: qHTS assay to identify small molecule antagonists of the estrogen receptor alpha (ER-alpha) signaling pathway (AID 743069; active = well fitted curve in the direction sought with a large enough effect in the signal ratio in the repeat runs, not every such curve was filed as active; the % refers to the signal ratio). Summed up:
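In this cell-based reporter format, GripTite HEK293 cells harbouring ER-alpha-UAS-bla were grown overnight with 2% charcoal-stripped FBS, dosed with DMSO-dissolved compounds, then challenged with 17beta-estradiol. After 18 hr at 37C, beta-lactamase activity was detected by FRET fluorescence.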

Test [17] has the same target. Kind of test: qHTS assay to identify small molecule agonists of the estrogen receptor alpha (ER-alpha) signaling pathway (AID 743075; calls by dose curve).
Test [18] is described as follows: qHTS assay to identify small molecule antagonists of the estrogen receptor alpha (ER-alpha) signaling pathway using the BG1 cell line (AID 743080; calls by dose curve;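 also: BG1 cells stimulated with 17beta-estradiol alongside compound; series mostly up to about 70 µM; nearly all actives have a fitted effect of over 25% in size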). Summed up:
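After 5 days in phenol-red-free 10% charcoal-stripped FBS medium, BG1-Luc-4E2 cells were seeded, left 24 h at 37 C, co-treated with compounds and 17beta-estradiol for 21.5 h, then assayed for viability and luciferase.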

The target of test [19] is Estrogen receptor (Homo sapiens) (UniProt P03372). Kind of test: qHTS assay to identify small molecule agonists of the estrogen receptor alpha (ER-alpha) signaling pathway using the BG1 cell line (AID 743079). Also: nearly all actives have a fitted effect of over 20% in size.
Sequence of Estrogen receptor (Homo sapiens) (P03372 whole entry, looked up): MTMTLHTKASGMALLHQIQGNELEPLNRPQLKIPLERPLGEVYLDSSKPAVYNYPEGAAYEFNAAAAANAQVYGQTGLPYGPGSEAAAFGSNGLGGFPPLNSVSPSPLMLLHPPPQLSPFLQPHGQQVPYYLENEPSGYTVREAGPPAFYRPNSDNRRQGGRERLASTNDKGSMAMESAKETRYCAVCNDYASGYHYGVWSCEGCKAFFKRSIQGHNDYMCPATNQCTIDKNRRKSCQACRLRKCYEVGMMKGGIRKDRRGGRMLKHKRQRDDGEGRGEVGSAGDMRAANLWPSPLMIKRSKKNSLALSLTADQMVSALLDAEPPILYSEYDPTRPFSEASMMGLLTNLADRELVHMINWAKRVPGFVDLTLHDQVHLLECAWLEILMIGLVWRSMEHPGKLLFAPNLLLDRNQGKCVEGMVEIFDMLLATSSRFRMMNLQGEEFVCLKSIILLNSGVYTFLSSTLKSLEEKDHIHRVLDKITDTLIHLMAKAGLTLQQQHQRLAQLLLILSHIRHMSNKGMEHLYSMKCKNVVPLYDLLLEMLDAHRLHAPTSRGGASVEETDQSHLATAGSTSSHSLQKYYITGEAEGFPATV
% is scaled to controls: 0 for no effect and ±100 for the full control effect.

Sequence of Peroxisome proliferator-activated receptor gamma (Homo sapiens) (P37231 whole entry, looked up): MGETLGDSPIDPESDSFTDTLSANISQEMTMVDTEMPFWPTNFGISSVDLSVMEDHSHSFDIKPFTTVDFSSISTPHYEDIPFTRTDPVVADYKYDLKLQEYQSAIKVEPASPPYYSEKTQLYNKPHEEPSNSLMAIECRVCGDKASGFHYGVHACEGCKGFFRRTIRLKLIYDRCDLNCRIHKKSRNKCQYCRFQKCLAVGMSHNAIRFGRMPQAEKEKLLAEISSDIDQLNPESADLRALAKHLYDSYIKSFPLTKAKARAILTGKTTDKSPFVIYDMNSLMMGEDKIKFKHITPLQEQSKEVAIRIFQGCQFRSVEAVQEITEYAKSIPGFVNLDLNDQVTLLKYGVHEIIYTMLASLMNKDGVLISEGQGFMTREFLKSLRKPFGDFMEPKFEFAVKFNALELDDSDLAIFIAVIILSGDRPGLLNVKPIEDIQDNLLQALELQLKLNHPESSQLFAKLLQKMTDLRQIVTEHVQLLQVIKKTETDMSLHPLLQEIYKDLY

Regarding `CN=C(NC#N)Nc1ccc(C2=NNC(=O)CC2C)cc1` (configuration not stated), the Potency entry (in [1]; in [2]; with Aromatase (Homo sapiens); in test [6]; in [7]; in test [8]) was “inactive” in each case. Moreover, the Potency result in test [10] and in [12] was “inactive” in each case. For the same compound, the result in [3], in [4], in test [5], in test [9], in test [11] and in test [13] was inactive. Moreover, the compound was called inactive in test [14] and in [15].

As for `C[Si](C)=O`, in [1], the activity change, negative = cytotoxic was -4.47% [at 8.44 µM]. For the same compound, the results for the activity, negative = inhibition (in test [2]; with Aromatase (Homo sapiens)) were 0.0327% [at 8.44 µM] and 11% [at 8.47 µM], respectively. Further, the activation in [3] was 0.231% [at 8.08 µM]; in test [7] it was -0.45% [at 8.47 µM]; in [9], -3.83% [at 7.08 µM]; in test [12], -4.69% [at 8.36 µM]; in [15], -1.34% [at 5.95 µM]. Moreover, the activity, negative = cytotoxicity in test [4] was 5.35% [at 6.72 µM]. Besides, the activity change, negative = cytotoxicity in [5] is -7.83% [at 8.47 µM]; in test [6] it was -1.09% [at 8.47 µM]; in test [11] it was 17.1% [at 5.95 µM]; in test [14] it was 6.74% [at 5.95 µM]. The viability change, negative = cytotoxic was -0.537% [at 8.47 µM] in [8] and -8.17% [at 8.36 µM] in [13]. In addition, the ratio activity, negative = inhibition in test [10] is 8.93% [at 5.95 µM].

As for `Nc1cccc(O)c1`, the Potency entry (in test [1]; in [2]; in test [18]; in the test with Aromatase (Homo sapiens); in test [6]; in test [8]) was “inactive” in each case. Besides, the Potency entry in test [12] is “inactive”. The compound was called inactive in test [3], in test [16], in [17], in test [5], in [9] and in test [13]. In addition, the result in test [14] and in [15] was inactive. Further, the Potency in [7] was 35.4 µM (active).

For `CC/C=C\CC1=C(C)CCC1=O`, the Potency entry (in test [1]; in test [2]; with Aromatase (Homo sapiens); in [6]; in [7]; in test [8]) was “inactive” each time. Besides, in test [10], the Potency result is “inactive”. For the same compound, the call in test [3], in test [4], in test [5], in test [9], in [11] and in test [13] was inactive. Moreover, the result in test [14] and in [15] was inactive.

`COc1ccc(OC)c(Cl)c1`: the Potency result (in test [1]; in [2]; in the test with Aromatase (Homo sapiens); in test [6]; in [7]; in test [10]) was “inactive” throughout. Further, the outcome in test [3], in test [4], in [5], in [9], in [13] and in test [14] was inactive. The compound was called inactive in test [15].

As for `CCCCCOC(=O)CCC`, the Potency result (in test [1]; in test [2]; with Aromatase (Homo sapiens); in test [6]; in [7]; in [8]) was “inactive” in each case. For the same compound, the Potency entry in test [10] was “inactive”. For the same compound, the result in test [3], in test [4], in test [5], in test [9], in test [13] and in [14] was inactive. In test [15], the compound was classed as inactive.

For the compound `CCN1CCc2nc(N)oc2CC1`, the Potency result (in test [1]; in [2]; in test [19]; in [18]; with Aromatase (Homo sapiens); in test [6]) was “inactive” in each case. Moreover, the Potency result in test [7], in [8], in test [10] and in test [12] was “inactive” in each case. The call in test [3], in [4], in test [17], in [5], in test [9] and in test [11] was inactive. For the same compound, in test [15], the outcome was inactive.

For the compound `CCOCCOCCOCC`, the Potency entry (in [1]; in test [2]; with Aromatase (Homo sapiens); in [6]; in [7]; in test [8]) was “inactive” each time. Further, the Potency result in test [10] and in [12] was “inactive” in each case. Also, the result in test [3], in test [4], in test [5], in [9], in test [13] and in test [14] was inactive. The result in test [15] was inactive.

Turning to `COCCOCCOCCOCCOCCO`, the Potency entry (in test [1]; in [2]; with Aromatase (Homo sapiens); in test [6]; in test [7]; in test [8]) was “inactive” in each case. Further, the Potency entry in test [10] and in [12] was “inactive” each time. The call in test [3], in [4], in test [5], in [9], in test [11] and in test [14] was inactive. In addition, the compound was called inactive in test [15].

As for `OCCN(CCO)c1cccc(Cl)c1`, the Potency result (in test [1]; in [2]; in the test with Aromatase (Homo sapiens); in test [6]; in test [7]; in [8]) was “inactive” in each case. The Potency result in test [10] was “inactive”. In addition, the outcome in [3], in test [4], in [5], in test [9], in test [11] and in [13] was inactive. The outcome in test [14] and in test [15] was inactive.

With `CCCC/C=C\CCCCCCCCCC=O`, the Potency entry (in [1]; in test [2]; in the test with Aromatase (Homo sapiens); in test [6]; in test [7]) was “inactive” in each case. For the same compound, the outcome in test [3], in [4], in test [5], in test [9], in test [11] and in test [13] was inactive. The outcome in test [14] and in [15] was inactive.

As to `CCC(C=O)CC`, the Potency entry (in test [1]; in [2]; in the test with Aromatase (Homo sapiens); in [6]; in test [7]; in test [10]) was “inactive” each time. Moreover, the Potency entry in test [12] is “inactive”. In addition, the result in [3], in test [4], in test [5], in test [9], in [13] and in test [14] was inactive. The compound was classed as inactive in test [15].

On to `CC(C)CC(C)CC(C)CC(C)COC(=O)c1ccccc1C(=O)OCC(C)CC(C)CC(C)CC(C)C` (configuration not stated), for which the Potency entry (in test [1]; in test [2]; with Aromatase (Homo sapiens); in test [6]; in test [7]; in [8]) was “inactive” throughout. Moreover, in test [12], the Potency entry was “inactive”. Also, the call in [3], in test [4], in test [5], in [9], in [11] and in test [13] was inactive. Moreover, the compound was classed as inactive in test [14].

In the case of `CCCCCCCCCCl`, the Potency entry (in test [1]; in [2]; with Aromatase (Homo sapiens); in test [6]; in [7]; in [10]) was “inactive” in each case. Further, the Potency entry in test [12] is “inactive”. For the same compound, the compound was called inactive in [3], in [4], in [5], in test [9], in test [11] and in test [13]. The result in test [14] and in [15] was inactive.

Consider `N#Cc1ccc(C(=O)O)cc1`, for which the Potency result (in test [1]; in test [2]; with Aromatase (Homo sapiens); in test [6]; in test [7]; in test [8]) was “inactive” in each case. Moreover, the Potency result in test [12] is “inactive”. The call in test [3], in [4], in test [5], in [9], in [13] and in test [14] was inactive. Also, the compound was classed as inactive in test [15].
